This note sets out measurements from PubChem BioAssay (NCI).

Each structure is given as a SMILES string. Compounds without any hit were thinned out: in the full panel of roughly 79,000, 15% have a hit. Unmarked numbers belong to inactive results. Calls of active or inactive are those of the source. Cut-off read from the data, not from the text of the source: active = growth inhibition above about 70%; inactive = the rest.

This experiment in a line: NCI Yeast Anticancer Drug Screen. Data for the sgs1 mgt1 strain (AID 161).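 Note: 0% = growth of cultures given vehicle only.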 The conditions noted are these: S. cerevisiae sgs1 mgt1 strain, at 50.0 µM, hits give high values. As to the method:
Growth inhibition of yeast strains with defined genetic alterations is measured as a screen for potential anti-cancer activity. Selected strains with alterations in DNA damage repair or cell cycle control were exposed to compounds and growth inhibition was measured relative to vehicle treated controls. The strain used in this assay is sgs1 mgt1
With `CCCCS(=O)(=O)Nc1cccc(C(=O)O)c1`, the growth inhibition was 20.9%.

Take `O=C(c1ccccc1)C1(c2ccccc2)C(C(=O)c2ccccc2)(c2ccccc2)S1(=O)=O` (stereo not given): the growth inhibition is -8.05%.

Turning to `CCOC(=O)CCCCCSc1n[nH]c(=O)[nH]c1=O`, the growth inhibition is -21.9%.

With `O=c1oc2nc(-c3ccccc3)[nH]c(=O)c2c2c1CCCC2`, the growth inhibition was -19.2%.

Regarding `O=CN(CCO)CCO`, the growth inhibition was -3.5%.

For the molecule `O=c1[nH]c2cc([N+](=O)[O-])ccc2nc1/C=C(\O)c1ccc(Cl)cc1`, the growth inhibition is -20.1%.

Consider `CC(=O)N1C(=O)NC(=O)C1(C)C`, for which the growth inhibition was 6.65%.

In the case of `CC(C)CC(F)(C(N)=O)C(N)=O`, the growth inhibition is -3.4%.

`CCOC(=O)c1cn(C)c2c1C(=O)C(C(=O)OCC)CC(=O)N2` (stereo not given): the growth inhibition was -11.6%.

Take `COCCNC(=O)C(C)O` (stereo not given): the growth inhibition is -4.9%.

As for `CN(Cc1ccccc1)c1ccc(C(=O)O)cc1`, the growth inhibition was -5.55%.

`CC(=O)Nc1cc2cc(NC=C(C#N)C#N)ccc2oc1=O`: the growth inhibition is 14.1%.

As to `Cn1c(=O)c(Cl)c(N=[N+]=[N-])c2ccccc21`, the growth inhibition is 44%.

In the case of `N#CCCNC1CCCCC1`, the growth inhibition is 2.5%.

As to `CC(C)=CCC\C(C)=C/C=C/C(C)=C\C=C\C(C)=C/C=C/C=C(C)\C=C\C=C(C)/C=C/C=C(/C)CCC=C(C)C`, the growth inhibition is -29%.

`C[C@@]12CCC[C@H]1[C@@H]1CCC3=CC(=O)CC[C@]3(C)[C@H]1CC2`: the growth inhibition is -5.55%.

`Cc1cc(C)[n+](C)c2cc3ccccc3cc12`: the growth inhibition was 20.9%.

For the molecule `CCc1ccccc1NC(C)=O`, the growth inhibition was -8.7%.

As for `Cc1ccc(SCc2ccc(Cl)cc2)nn1`, the growth inhibition is -1.65%.

As to `CN1CCC(OC(=O)C(O)C2CCCCC2)CC1` (stereo not given), the growth inhibition was 13.8%.

Turning to `Cc1cc2oc(=O)[nH]c(=S)c2c(C)c1C`, the growth inhibition was -35.2%.

In the case of `CCC(=O)NC(C(=O)O)C(C)(C)S` (stereo not given), the growth inhibition is 0.1%.

On to `CN(Cc1ccc(Cl)cc1)C(=O)NCCCCCCNC(=O)N(C)Cc1ccc(Cl)cc1`, for which the growth inhibition was 95.7% (active).

For `O=C(O)C(=O)NCc1cnccn1`, the growth inhibition was -3.65%.

For `S=C(N/N=C\c1ccccc1)Nc1ccccc1`, the growth inhibition is -8.2%.

Consider `Cc1ccc(Cc2ccccc2C(=O)O)cc1`, for which the growth inhibition is -2.3%.

On to `COC(=O)NCP(=O)(CNC(=O)OC)CNC(=O)OC`, for which the growth inhibition was -1.35%.

As to `CCCCCCCCN1N=C(C)CCC1=O`, the growth inhibition was -0.45%.

With `O=C(Nc1ccc(F)cc1)C(=O)C(C1OC(=O)c2ccccc21)[N+](=O)[O-]` (stereo not given), the growth inhibition is 8.7%.

In the case of `CCN(CC)C(=O)C1(C)NS(=O)(=O)c2ccccc2C1=O` (stereo not given), the growth inhibition is -4.15%.

With `O=C(O)CCC(C(=O)O)N1C(=O)C2C3CCC(C3)C2C1=O` (stereo not given), the growth inhibition is -36.2%.

For `O=C(Nc1cccc(Cl)c1)OC1C=CCC1` (stereo not given), the growth inhibition is 2.65%.

Consider `CC(=O)/C(=C\c1ccccc1F)C(=O)CCN(C)C`, for which the growth inhibition was 8.05%.

Turning to `COc1cccc(N=Nc2c(-c3ccccc3)nn(C(=S)S)c2C)c1`, the growth inhibition was 17.6%.

Turning to `C/C=C(\Cl)C=O`, the growth inhibition is -22.9%.

On to `COc1ccc(N=C(C)C2C(=O)c3ccccc3C2=O)cc1`, for which the growth inhibition is -10.2%.

For `CC(=O)Oc1ccc(C2COc3cc(OC(C)=O)c(OC(C)=O)cc3C2)cc1` (stereo not given), the growth inhibition is 43%.

For the molecule `O=c1c2cc(-c3ccccc3)sc2nc2n1N=C(c1ccccc1)CS2`, the growth inhibition is -12.9%.

Turning to `Cc1cc2nc3c(N)ccc(N)c3nc2cc1N`, the growth inhibition is -0.65%.

Consider `C=CN1C(=O)c2ccccc2C1=O`, for which the growth inhibition was -8.95%.
